The nature of assay [1]: binders of probe aFSTL3 on microarray, primary screen, stem cell growth factor project, biochemical, small-molecule microarray, fluorescence 635/667 (AID 1064).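 Also: measures binding of the biotinylated anti-FSTL3 antibody to printed compounds.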 Particulars: higher = more signal.
Assay [2] can be described thus: binders from COS7 lysate, DM2A8 probe, primary screen, torsin A project, cell lysate, small-molecule microarray, fluorescence 635/667 (AID 1065). Particulars: higher = more signal, COS7 lysate expressing mutant human TOR1A.
The nature of assay [3]: binders of probe aFGF2 on microarray, primary screen, stem cell growth factor project, biochemical, small-molecule microarray, fluorescence 635/667 (AID 1067).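 Also: measures binding of biotinylated aFGF2 protein to printed compounds on slides; z-score merges feature fluorescence and signal-to-noise across triplicate slides.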 Particulars: higher = more signal.
The nature of assay [4]: binders of probe aFGF10 on microarray, primary screen, stem cell growth factor project, biochemical, small-molecule microarray, fluorescence 635/667 (AID 1071).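 Also: score merges 667 nm spot intensity and signal to noise from triplicate slides.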 Particulars: higher = more signal.
Assay [5] concerns the target Neurogenic locus notch homolog protein 2 (Homo sapiens) (UniProt Q04721). Briefly: Notch2 binders on small-molecule microarrays, primary screen, biochemical, small-molecule microarray, 635 nm fluorescence, stem cell growth factors (AID 1073). Particulars: Notch2 binding, higher = more signal.
Assay [6] deals with Pro-neuregulin-1, membrane-bound isoform (Homo sapiens) (UniProt Q02297). The experiment in a line: NRG1 binders on small-molecule microarrays, primary screen, psychiatric disease protein project, biochemical, small-molecule microarray, fluorescence 635/667 (AID 1075).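 Also: score combines 667 nm spot fluorescence with signal to noise.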 The note with it: NRG1 binding, 635 nm fluorescence, higher = more signal.
Pro-neuregulin-1, membrane-bound isoform (Homo sapiens), sequence (Q02297 whole entry, looked up, the tested form may be a part, canonical isoform): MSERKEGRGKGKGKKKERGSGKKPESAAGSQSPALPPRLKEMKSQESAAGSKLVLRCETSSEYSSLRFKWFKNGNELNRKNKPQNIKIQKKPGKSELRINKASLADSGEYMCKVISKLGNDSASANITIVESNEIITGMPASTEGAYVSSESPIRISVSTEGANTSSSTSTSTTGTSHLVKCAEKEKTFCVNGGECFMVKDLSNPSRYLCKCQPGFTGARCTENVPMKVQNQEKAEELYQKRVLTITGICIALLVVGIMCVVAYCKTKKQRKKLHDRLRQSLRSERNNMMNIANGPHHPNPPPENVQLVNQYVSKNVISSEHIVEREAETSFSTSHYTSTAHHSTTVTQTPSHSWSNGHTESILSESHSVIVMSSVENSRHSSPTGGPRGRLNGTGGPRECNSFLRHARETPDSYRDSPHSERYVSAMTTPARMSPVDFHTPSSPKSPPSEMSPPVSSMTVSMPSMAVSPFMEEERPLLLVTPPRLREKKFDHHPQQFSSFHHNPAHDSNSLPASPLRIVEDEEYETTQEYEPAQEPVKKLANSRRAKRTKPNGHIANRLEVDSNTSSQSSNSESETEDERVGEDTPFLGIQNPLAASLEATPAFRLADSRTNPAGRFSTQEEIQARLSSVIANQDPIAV
The subject of assay [7] is Neuregulin-1 EGF-like domain. The experiment in a line: binders of neuregulin-1 EGF-like domain, primary screen, biochemical, small-molecule microarray, 635 nm fluorescence (AID 1081).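 Also: binding of the protein to compounds printed on small-molecule microarray slides.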 Particulars: small-molecule microarray binding, higher = more signal.
Assay [8] in a line: FRG1 promoter luciferase signal modulators, primary screen, FRG1 inhibition for FSHD, cell-based, C2C12 myotubes, firefly/Renilla luciferase, luminescence (AID 1084). The note with it: higher = more signal, called active from +8 up or from −8 down.
Assay [9] can be described thus: binders of probe aFST on microarray, primary screen, stem cell growth factor project, biochemical, small-molecule microarray, fluorescence 635/667 (AID 1086).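 Also: score merges 667 nm fluorescence with signal-to-noise of each printed compound spot.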 The note with it: higher = more signal.
The nature of assay [10]: binders of probe aHhip on microarray, primary screen, stem cell growth factor project, biochemical, small-molecule microarray, fluorescence 635/667 (AID 1087).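 Also: score merges spot fluorescence at 667nm with spot signal to noise ratio.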 Particulars: higher = more signal.
The subject of assay [11] is PRMT1 (protein arginine N-methyltransferase 1). The experiment in a line: PRMT1 binders on small-molecule microarrays, primary screen, biochemical, small-molecule microarray, 635 nm fluorescence (AID 1088).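 Also: binding of Prmt1 protein to compounds spotted on small-molecule microarray slides.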 Particulars: small-molecule microarray binding, higher = more signal.
The nature of assay [12]: yeast growth modulation, basal conditions, primary screen, YJM789 clinical isolate, OD600, 24 h (AID 1089).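 Also: growth of clinical yeast isolate S. cerevisiae YJM 789 seeded 1000 cells per well; test concentration not given here.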 Particulars: S. cerevisiae YJM789 growth, higher = more signal, called active from +8 up or from −8 down.
The nature of assay [13]: fission yeast growth modulation, primary screen, strain 972, OD600, 24 h, no modulator (AID 1090).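 Also: basal condition with compound alone and no growth modifier present; test concentration not given here.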 The note with it: S. pombe 972 growth, higher = more signal, called active from +8 up or from −8 down.
Assay [14] in a line: S. cerevisiae growth modulation with rapamycin, primary screen, strain BY4716, OD600, 96 h (AID 1091). Also: test concentration not given here. The note with it: higher = more signal, called active from +8 up or from −8 down.
The target in assay [15] is Torsin-1A-interacting protein 2 (Homo sapiens) (UniProt Q8NFQ8). Briefly: LULL1 binders on small-molecule microarray, primary screen, cell lysate, human LULL1 lysate, 635/667 nm fluorescence (AID 1092).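 Also: probe is lysate of COS7 cells overexpressing human LULL1; score merges per-feature 667 nm fluorescence with signal-to-noise.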 Particulars: hLULL1 lysate binding, 635 nm fluorescence, higher = more signal.
Torsin-1A-interacting protein 2 (Homo sapiens), sequence (Q8NFQ8 whole entry, looked up): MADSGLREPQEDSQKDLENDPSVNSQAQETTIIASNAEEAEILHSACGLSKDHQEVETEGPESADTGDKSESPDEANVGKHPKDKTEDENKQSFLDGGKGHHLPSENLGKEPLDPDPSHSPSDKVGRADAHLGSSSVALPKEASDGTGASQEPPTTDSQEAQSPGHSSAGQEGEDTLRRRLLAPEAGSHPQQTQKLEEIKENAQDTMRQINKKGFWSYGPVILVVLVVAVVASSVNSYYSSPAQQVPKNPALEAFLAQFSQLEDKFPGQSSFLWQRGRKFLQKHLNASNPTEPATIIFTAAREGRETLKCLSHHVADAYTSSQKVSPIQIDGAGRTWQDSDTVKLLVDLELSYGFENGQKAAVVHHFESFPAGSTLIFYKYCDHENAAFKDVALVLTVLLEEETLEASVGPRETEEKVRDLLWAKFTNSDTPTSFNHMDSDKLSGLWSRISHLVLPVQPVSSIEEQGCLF
Assay [16] can be described thus: E. coli growth modulation, two-sided OD650, primary screen, E. coli filamentation project, strain DRC41, 24 h (AID 1093).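 Also: MC1000 strain lacking acrAB efflux and sulA so SOS filamentation is blocked; test concentration not given here.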 Particulars: OD650, 24 h, higher = more signal, called active from +8 up or from −8 down.
The nature of assay [17]: small-molecule microarray binders of probe aLefty2, primary screen, biochemical, biotinylated probe, 635/667 nm fluorescence (AID 1094).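 Also: score merges spot fluorescence near 667 nm with spot signal-to-noise ratio.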 The note with it: higher = more signal.
In assay [18] the test system is Noggin (protein binding on small-molecule microarray). Briefly: Noggin binders on small-molecule microarray, primary screen, biochemical, 635/667 nm fluorescence (AID 1095).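 Also: score merges 667 nm feature fluorescence with signal to noise over triplicate slides.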 Particulars: 635 nm fluorescence, higher = more signal.
Assay [19] concerns the target Neurogenic locus notch homolog protein 3 (Homo sapiens) (UniProt Q9UM47). The experiment in a line: NOTCH3 binders on small-molecule microarray, primary screen, biochemical, 635/667 nm fluorescence (AID 1096). The note with it: NOTCH3 binding, 635 nm fluorescence, higher = more signal.
The nature of assay [20]: small-molecule microarray binders of probe aEGFR, primary screen, biochemical, biotinylated probe, 635/667 nm fluorescence (AID 1097).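 Also: probe is a biotinylated anti-EGFR antibody binding compounds printed on slides; score combines fluorescence near 667 nm and signal to noise of each spot.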 The note with it: higher = more signal.

The source made the active and inactive calls.

Neurogenic locus notch homolog protein 3 (Homo sapiens), sequence (Q9UM47 whole entry, looked up): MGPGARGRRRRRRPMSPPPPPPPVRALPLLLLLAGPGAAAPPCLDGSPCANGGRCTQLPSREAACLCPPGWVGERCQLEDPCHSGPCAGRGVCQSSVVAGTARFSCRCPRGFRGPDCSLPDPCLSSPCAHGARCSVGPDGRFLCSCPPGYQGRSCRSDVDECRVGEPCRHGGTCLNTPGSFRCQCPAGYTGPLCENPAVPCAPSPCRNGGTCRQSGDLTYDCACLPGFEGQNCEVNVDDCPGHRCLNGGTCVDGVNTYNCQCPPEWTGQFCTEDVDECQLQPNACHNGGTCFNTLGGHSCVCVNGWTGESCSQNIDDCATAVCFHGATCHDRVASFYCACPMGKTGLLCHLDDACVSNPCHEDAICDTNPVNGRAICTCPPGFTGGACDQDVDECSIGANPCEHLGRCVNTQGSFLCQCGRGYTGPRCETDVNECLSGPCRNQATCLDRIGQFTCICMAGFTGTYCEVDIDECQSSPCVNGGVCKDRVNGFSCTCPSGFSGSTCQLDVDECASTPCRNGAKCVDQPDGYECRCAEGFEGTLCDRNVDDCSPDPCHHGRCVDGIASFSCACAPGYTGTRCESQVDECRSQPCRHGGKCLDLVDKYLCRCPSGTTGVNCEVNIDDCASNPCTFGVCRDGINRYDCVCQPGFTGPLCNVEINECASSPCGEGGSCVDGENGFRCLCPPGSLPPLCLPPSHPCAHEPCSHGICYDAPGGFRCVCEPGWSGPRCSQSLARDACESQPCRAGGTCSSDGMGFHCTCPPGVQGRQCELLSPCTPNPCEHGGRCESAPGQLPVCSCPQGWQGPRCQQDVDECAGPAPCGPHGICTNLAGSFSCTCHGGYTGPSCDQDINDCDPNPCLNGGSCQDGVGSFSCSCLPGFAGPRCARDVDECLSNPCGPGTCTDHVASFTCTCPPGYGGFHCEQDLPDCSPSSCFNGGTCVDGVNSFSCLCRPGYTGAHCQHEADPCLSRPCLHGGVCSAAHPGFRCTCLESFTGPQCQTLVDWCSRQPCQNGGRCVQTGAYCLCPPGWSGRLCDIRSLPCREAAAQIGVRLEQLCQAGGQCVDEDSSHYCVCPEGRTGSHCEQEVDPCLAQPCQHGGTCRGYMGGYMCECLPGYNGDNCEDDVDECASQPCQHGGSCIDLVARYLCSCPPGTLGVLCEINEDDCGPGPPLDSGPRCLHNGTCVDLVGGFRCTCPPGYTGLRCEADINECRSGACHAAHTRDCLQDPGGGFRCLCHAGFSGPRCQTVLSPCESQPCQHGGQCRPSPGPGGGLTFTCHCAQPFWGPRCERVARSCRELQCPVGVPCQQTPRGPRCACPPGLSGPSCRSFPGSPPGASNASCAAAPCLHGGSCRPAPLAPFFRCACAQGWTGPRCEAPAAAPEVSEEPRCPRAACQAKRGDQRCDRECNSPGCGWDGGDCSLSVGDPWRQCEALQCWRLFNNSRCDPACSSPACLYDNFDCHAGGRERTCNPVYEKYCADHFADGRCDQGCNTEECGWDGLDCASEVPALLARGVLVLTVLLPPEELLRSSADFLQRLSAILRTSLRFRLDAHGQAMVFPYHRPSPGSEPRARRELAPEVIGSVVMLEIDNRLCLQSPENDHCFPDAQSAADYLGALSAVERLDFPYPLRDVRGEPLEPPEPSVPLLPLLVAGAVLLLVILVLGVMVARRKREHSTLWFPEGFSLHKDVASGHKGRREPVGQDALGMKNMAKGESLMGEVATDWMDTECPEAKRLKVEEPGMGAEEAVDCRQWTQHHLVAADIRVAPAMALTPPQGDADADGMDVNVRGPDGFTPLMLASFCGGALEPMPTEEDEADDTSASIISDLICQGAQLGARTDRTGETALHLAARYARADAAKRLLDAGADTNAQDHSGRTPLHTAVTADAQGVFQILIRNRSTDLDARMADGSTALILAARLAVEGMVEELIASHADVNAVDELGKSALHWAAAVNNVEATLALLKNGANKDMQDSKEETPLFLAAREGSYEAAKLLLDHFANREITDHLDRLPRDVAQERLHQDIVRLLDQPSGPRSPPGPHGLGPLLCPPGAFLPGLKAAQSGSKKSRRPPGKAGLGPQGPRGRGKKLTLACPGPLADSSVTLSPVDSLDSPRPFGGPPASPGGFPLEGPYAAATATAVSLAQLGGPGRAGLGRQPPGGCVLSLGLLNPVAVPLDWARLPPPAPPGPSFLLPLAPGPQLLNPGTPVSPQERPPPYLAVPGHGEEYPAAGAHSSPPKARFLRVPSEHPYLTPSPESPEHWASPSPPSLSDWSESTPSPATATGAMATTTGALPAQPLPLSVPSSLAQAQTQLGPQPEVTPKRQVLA

Turning to `COc1ccc([Si](C)(C)[C@@H]2[C@@H](CC(=O)N(CCO)Cc3ccccc3)O[C@]3(C(=O)N(C)c4c(Br)cc(C)cc43)[C@H]2C)cc1`, the composite z-score was -0.106 in [1]; -0.0018 in assay [2]; -0.13 in assay [3]; 0.33 in assay [4]; -0.561 in assay [5]; 0.679 in assay [6]. For the same compound, the composite z-score in assay [7] was 0.508; in assay [9], -0.051; in [10], 0.0052; in [11] it was 1.37; in [15], 0.214; in assay [17] it was -0.149. Besides, the composite z-score is 1.56 in assay [18], 0.92 in assay [19] and -0.0978 in assay [20]. The z-score was -3.19 (inactive) in assay [8]; -0.8 (inactive) in [12]; 0.0424 (inactive) in assay [13]; 0.991 (inactive) in assay [14]; -1.37 (inactive) in assay [16].
With `COCCOC(=O)N1C(=O)[C@@]2(c3cc(C#Cc4ccc(OC)cc4)ccc31)[C@H](C(N)=O)[C@H]1C(=O)O[C@H](c3ccccc3)[C@H](c3ccccc3)N1[C@@H]2c1ccc(OCCO)cc1`, the composite z-score in assay [1] was -0.358; in assay [2], 0.562; in assay [3] it was 0.0014; in assay [4], 0.62; in [5], 1.17; in assay [6] it was 0.869. Further, the composite z-score in assay [7] was 1.28; in [9], 0.512; in [10], -0.251; in [11], 1.53; in [15], 2.75; in assay [17], -0.0757. The composite z-score in assay [18] stood at 1.43; in [19], 1.07; in [20], 0.0251. Further, the z-score in [8] is 0.574 (inactive); in [12], 2.17 (inactive); in assay [13], 0.719 (inactive); in assay [14] it was 4.88 (inactive); in assay [16] it was 1.31 (inactive).
In the case of `C=CC[C@@]1(C(=O)NCCN2CCOCC2)N=C(c2ccc(OCCCO)cc2)O[C@@H]1c1ccccc1`, the composite z-score was determined as 0.424 in assay [1]; 1.64 in assay [2]; 0.0342 in assay [3]; 0.66 in assay [4]; 0.52 in assay [5]; 0.595 in assay [6]. Also, the composite z-score was 1.36 in assay [7]; 1.16 in assay [9]; 0.124 in assay [10]; 1.54 in [11]; 3.01 in assay [15]; 0.0634 in [17]. The composite z-score in assay [18] was found to be 2.08; in assay [19], 0.625; in assay [20] it was 0.0149. Also, the z-score is 0.254 (inactive) in assay [8]; 0.305 (inactive) in assay [12]; 0.132 (inactive) in assay [13]; 0.33 (inactive) in assay [14]; 0.0348 (inactive) in assay [16].
Consider `C=C(C(=O)CC[C@H](OC(=O)c1cccnc1)c1ccc(OCCO)cc1)C(C)C`, for which the composite z-score in assay [1] was -0.241; in [2] it was 1.43; in assay [3] it was 0.0612; in [4], 0.404; in assay [5], 0.539; in [6] it was 0.19. The composite z-score is 1.2 in assay [7]; 0.995 in [9]; 0.0881 in assay [10]; 1.55 in assay [11]; 1.76 in [15]; -0.0961 in assay [17]. Besides, the figures for the composite z-score in assay [18], in assay [19] and in assay [20] were 0.986, 0.717 and -0.0362, respectively. Further, the z-score in [8] is 1.14 (inactive); in assay [12] it was 0.366 (inactive); in [13], -1.54 (inactive); in assay [14], 0.905 (inactive); in [16] it was -0.388 (inactive).
As for `COc1ccc(C(=O)Nc2ccc(CN3C(=O)[C@@]4(O[C@@H](CC(=O)N5Cc6ccccc6C[C@H]5CO)[C@H]([Si](C)(C)c5ccc(OC)cc5)[C@H]4C)c4ccccc43)cc2)cc1`, the composite z-score in assay [1] is -0.313; in [2], 0.17; in assay [3], 0.0275; in [4] it was 0.158; in [5] it was -0.0395; in assay [6], 0.822. The composite z-score was 1.1 in assay [7]; 0.185 in assay [9]; -0.173 in assay [10]; 1.51 in assay [11]; 1.92 in assay [15]; -0.215 in assay [17]. In addition, the composite z-score in [18] was 1.61; in assay [19], 1.13; in assay [20] it was -0.0961. Besides, the z-score in [8] was -4.29 (inactive); in [12] it was -1.8 (inactive); in assay [13] it was 0.821 (inactive); in [14], 1.87 (inactive); in assay [16] it was 0.265 (inactive).

The values are drawn from PubChem BioAssay.
